Bioassay records: PubChem, several laboratories
Shown are actives, neighbours in structure and some others; about 4.5% of the full set was active somewhere.
Efflux pump inh: blocks antifungal efflux pumps in multiplex yeast assay; S. cerevisiae Candida pump triplex, Nile Red efflux; inhibition, % at 10 µM; 330,000 tested, 0.44% active;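 active = plate passing quality check with inhibition over a set limit, or well fluorescence over plate mean plus 4 SD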;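 note: Nile Red retained in pooled yeast measured as flow cytometry median fluorescence; 0% = buffer negative control and 100% = Enniatin B positive control; higher means more Nile Red kept so more efflux inhibition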
Rce1 inh: inhibitors of yeast Ras-converting enzyme | yeast membranes, quenched prenylated peptide cleavage fluorescence | calls only | 290,000 tested, 0.27% active | AID 2563 | Q03530;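 active = fall in fluorescence gain of 50% or more versus controls, with final raw signal at or below 3038400; inconclusive = same 50% fall but final raw signal above 3038400; inactive = fall in fluorescence gain under 50%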;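 note: plate controls were neutral control wells for no effect and wells lacking membranes for full effect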
Rtt109 Vps75: blocks Candida albicans Rtt109/Vps75 acetyltransferase activity; inhibition, % at 34.9 µM; Q5AAJ8; 330,000 tested, 0.16% active; purified Rtt109/Vps75, ThioGlo CoA-SH fluorescence, 4 h;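 active = inhibition of at least 50% in every replicate; inconclusive = best replicate reaches 50% inhibition but some replicates fall short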
ALR inh: human ALR oxidase inhibition via reduced H2O2; 290,000 tested, 3.8% active; purified ALR, DTT oxidation, H2O2 HRP-luminol luminescence; inhibition, % (concentration not given with the values);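 active = mean replicate inhibition above about 79%, with every replicate also reaching it, limit read from the data; inconclusive = only one of the two criteria met; inactive = mean below limit and not every replicate reaching it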
GRK2 inh: blocks RNA aptamer binding to human GRK2. inhibition of aptamer binding, % at 10 µM. P25098. bead flow cytometry, FAM-aptamer displacement from GRK2. 330,000 tested, 0.59% active;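 active = inhibition of aptamer binding above 40%, roughly 3 SD of noise, on plates passing a quality check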;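 note: median bead fluorescence of bound FAM aptamer so fluorescent compounds give negative values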
Target sequence (P25098 whole entry, looked up): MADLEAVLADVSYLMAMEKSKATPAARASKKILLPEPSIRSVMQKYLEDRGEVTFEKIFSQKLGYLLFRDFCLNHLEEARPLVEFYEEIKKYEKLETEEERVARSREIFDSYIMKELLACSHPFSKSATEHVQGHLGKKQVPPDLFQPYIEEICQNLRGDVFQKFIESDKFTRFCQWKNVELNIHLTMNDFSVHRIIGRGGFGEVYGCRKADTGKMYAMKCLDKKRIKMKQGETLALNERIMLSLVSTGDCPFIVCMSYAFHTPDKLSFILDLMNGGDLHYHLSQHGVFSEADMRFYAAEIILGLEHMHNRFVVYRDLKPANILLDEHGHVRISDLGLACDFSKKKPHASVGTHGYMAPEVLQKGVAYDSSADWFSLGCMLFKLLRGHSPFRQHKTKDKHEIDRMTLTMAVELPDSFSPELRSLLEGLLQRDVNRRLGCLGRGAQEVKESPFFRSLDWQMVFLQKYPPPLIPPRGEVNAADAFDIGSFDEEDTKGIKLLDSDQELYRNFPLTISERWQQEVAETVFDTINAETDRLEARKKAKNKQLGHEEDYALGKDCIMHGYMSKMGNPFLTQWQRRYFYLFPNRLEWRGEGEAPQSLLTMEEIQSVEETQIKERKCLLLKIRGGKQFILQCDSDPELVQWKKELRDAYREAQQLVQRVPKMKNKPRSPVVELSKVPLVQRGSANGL
HDAC3 inh: blocks human histone deacetylase 3 | inhibition, % at 8.3 µM | 320,000 tested, 0.15% active | recombinant HDAC3, fluorogenic peptide/trypsin coupled, fluorescence; in the data active = inhibition above about 26%, passing the limit was not always enough; inconclusive = no clear call, values can overlap the other calls
* = called active by the depositor.

Screening CCC(C)Sc1cc(-c2nc3ccccn3c2NC2CCCCC2)ccc1OC (stereo not drawn) returned Efflux pump inh 0, Rce1 inh active, Rtt109 Vps75 -5, GRK2 inh 0 and HDAC3 inh -5.
`CCOc1ccc(S(=O)(=O)NCCC(=O)N2CCN(c3ccccc3O)CC2)cc1` gave Efflux pump inh 0, Rce1 inh inactive, Rtt109 Vps75 8, ALR inh 98*, GRK2 inh 0 and HDAC3 inh 8.
`COc1ccccc1CNC(=O)C(=O)NCC1CCCN1S(=O)(=O)c1cccs1` (stereo not drawn) gave Efflux pump inh 0, Rce1 inh inactive, Rtt109 Vps75 3, ALR inh -15, GRK2 inh 0 and HDAC3 inh 2.
For CCOC(=O)C1CCN(c2cc(=O)n(-c3ccc(OC)cc3)c(=O)[nH]2)CC1 the results were Efflux pump inh 0, Rce1 inh inactive, Rtt109 Vps75 4, ALR inh 47, GRK2 inh 0 and HDAC3 inh -6.
O=C(NCc1ccccc1Cl)c1cc(C(=O)C2CC2)c[nH]1 was read as Efflux pump inh 0, Rce1 inh inactive, Rtt109 Vps75 -1, ALR inh -1, GRK2 inh 2 and HDAC3 inh 1.
For CN(CC(=O)Nc1cccc(F)c1)C(=O)C1CCC(C(=O)N(C)CC(=O)Nc2cccc(F)c2)CC1 (stereo not drawn) the results were Rtt109 Vps75 -3.
`O=C(N/N=C(\CC(=O)c1cccs1)C(F)(F)F)c1cccnc1` gave Efflux pump inh 0, Rce1 inh inactive, Rtt109 Vps75 -5, ALR inh 60, GRK2 inh 2 and HDAC3 inh -1.
Screening CCc1c(O)nc(SCC(=O)N2CCc3cc(OC)c(OC)cc3[C@@H]2C)[nH]c1=O returned Efflux pump inh 0, Rce1 inh inactive, Rtt109 Vps75 inconclusive, ALR inh 99*, GRK2 inh 2 and HDAC3 inh 0.
`COCCNC(=O)CN1CCOc2ccccc21` gave Efflux pump inh 0, Rce1 inh inactive, Rtt109 Vps75 1, GRK2 inh 0 and HDAC3 inh 11.
Cc1ccccc1S(=O)(=O)Oc1cccc2c(O)cccc12 was read as Efflux pump inh 0, Rce1 inh inactive, Rtt109 Vps75 -8, ALR inh 99*, GRK2 inh 0 and HDAC3 inh 2.
O=S(=O)(Cc1noc(-c2ccccc2Cl)n1)c1ccccn1 was read as Efflux pump inh 0, Rce1 inh inactive, Rtt109 Vps75 -1, ALR inh 1, GRK2 inh 12 and HDAC3 inh -17.
For Cc1ccc(-c2csc3nc[nH]c(=S)c23)cc1 the results were Efflux pump inh 0, Rce1 inh inactive, Rtt109 Vps75 2, ALR inh 97*, GRK2 inh 0 and HDAC3 inh -5.
Cc1cc(NC(=O)c2sc(Nc3ccc(F)cc3)nc2N)no1 was read as Efflux pump inh 0, Rce1 inh inactive, Rtt109 Vps75 5, ALR inh 97*, GRK2 inh 1 and HDAC3 inh 3.
C=CCOc1ccc(/C=C\c2nc(O)c([N+](=O)[O-])c(=O)[nH]2)cc1OCC was read as Efflux pump inh 0, Rce1 inh inactive, Rtt109 Vps75 4, ALR inh 97*, GRK2 inh 4 and HDAC3 inh 4.
COc1ccc(C(=O)N2CCCC(Nc3ccc(C)c(C)c3)C2)cc1F (stereo not drawn) was read as Efflux pump inh -1, Rce1 inh inactive, Rtt109 Vps75 2, ALR inh 95*, GRK2 inh 1 and HDAC3 inh -2.
Screening CCN(CC)c1ccc(/C=N/NC(=O)c2c(Cl)cnn2C)c(O)c1 returned Efflux pump inh 0, Rce1 inh inactive, Rtt109 Vps75 9, ALR inh 99* and HDAC3 inh -5.
Screening CC(=O)N1CCN(c2ccc(NCc3cccc4ccccc34)cc2)CC1 returned Efflux pump inh 0, Rtt109 Vps75 -9, ALR inh 99*, GRK2 inh 1 and HDAC3 inh 0.
`O=[N+]([O-])c1cc(S(=O)(=O)C(F)(F)F)ccc1Sc1nc2ccccc2s1` gave Efflux pump inh 0, Rce1 inh inactive, Rtt109 Vps75 -1, ALR inh 98*, GRK2 inh 1 and HDAC3 inh 1.
For Cc1ccc(NC(=O)c2nc(S(=O)(=O)Cc3ccccc3)ncc2Cl)cc1 the results were Efflux pump inh 0, Rce1 inh inactive, Rtt109 Vps75 -3, ALR inh 1, GRK2 inh 1 and HDAC3 inh 8.
For NC(=O)c1sc2nc(N3CCCCC3)c3c(c2c1N)CCCC3 the results were Efflux pump inh 0, Rce1 inh active, Rtt109 Vps75 -1, ALR inh -13, GRK2 inh 0 and HDAC3 inh 1.
For N#C/C=C/N1CCC(Cc2ccccc2)CC1 the results were Efflux pump inh 0, Rce1 inh inactive, Rtt109 Vps75 7, ALR inh -8, GRK2 inh 3 and HDAC3 inh -1.
Screening O=C(O)CCc1ccc(-c2ccc(Cl)cc2)o1 returned Efflux pump inh 0, Rce1 inh inactive, Rtt109 Vps75 30, ALR inh 97*, GRK2 inh 0 and HDAC3 inh 1.
Cc1cc(C)n(CC(=O)NC2CCCCC2C)c(=O)c1C#N (stereo not drawn) was read as Efflux pump inh 0, Rce1 inh active, Rtt109 Vps75 -2, ALR inh 1, GRK2 inh 2 and HDAC3 inh 3.
Screening O=C1c2c(O)cc(O)cc2O[C@H](c2ccc(O)cc2)[C@H]1O returned Efflux pump inh 0, Rce1 inh inactive, Rtt109 Vps75 -4, ALR inh 87*, GRK2 inh 0 and HDAC3 inh -1.
For O=C(NCc1ccco1)C1(S(=O)(=O)c2ccccc2)CC=CC1 the results were Efflux pump inh 0, Rce1 inh inactive, Rtt109 Vps75 9, ALR inh -7, GRK2 inh 2 and HDAC3 inh 0.
Screening CC(=O)Nc1ccc(-c2csc(NCc3ccccc3)n2)cc1 returned Efflux pump inh 0, Rce1 inh inactive, Rtt109 Vps75 11, ALR inh 13, GRK2 inh 0 and HDAC3 inh 9.
`N#CCC(=O)Nc1ccc(C(=O)OCC(=O)Nc2ccccc2-c2ccccc2)cc1` gave Efflux pump inh 0, Rce1 inh inactive, Rtt109 Vps75 -15, ALR inh 98*, GRK2 inh 0 and HDAC3 inh 6.
Cc1ccc(-n2c(Cc3cccs3)nnc2SCC(=O)Nc2ccc(S(N)(=O)=O)cc2)cc1 was read as Efflux pump inh 0, Rce1 inh inactive, Rtt109 Vps75 17, ALR inh 2, GRK2 inh 0 and HDAC3 inh -5.
